Shown are actives, neighbours in structure and some others; about 4.7% of the full set was active somewhere.
TRHR agonist: activates the human TRH receptor; P34981; TRHR cells, calcium flux fluo-8, FDSS agonist mode; activation, % at 2 µM; 360,000 tested, 0.18% active; AID 493084; further: 0% is about no effect
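Read-out: compound-evoked intracellular calcium rise in TRHR cells, fluo-8 dye, kinetic FDSS fluorescence at 1 s/cycle following a 10-cycle baseline. Cells cultured overnight before dye loading (30 min–1.5 h, RT).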
TRHR enhancer: allosteric enhancers of human TRH receptor; P34981; TRHR cells, fluo-8 calcium fluorescence, EC20 TRH enhancement; enhancement, % at 2 µM; 360,000 tested, 0.66% active; AID 493056; in the data active means enhancement above about 30%; further: 0% is about no effect
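TRHR-expressing cells loaded with fluo-8 calcium dye were read kinetically (ex 480/em 530) during compound addition, then stimulated with an EC20 of TRH (10 nM final). Enhancement of the Gq-mediated intracellular calcium response was scored.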
D1 PAM: potentiators of human D1 dopamine receptor. P21728. HEK293 TREx D1 cells, calcium flux, dopamine EC20 potentiation. potentiation, % at 10 µM. 360,000 tested, 0.036% active. AID 504651; in the data active means potentiation above about 30%; further: 0% is about no effect
Target sequence (P21728 whole entry, looked up): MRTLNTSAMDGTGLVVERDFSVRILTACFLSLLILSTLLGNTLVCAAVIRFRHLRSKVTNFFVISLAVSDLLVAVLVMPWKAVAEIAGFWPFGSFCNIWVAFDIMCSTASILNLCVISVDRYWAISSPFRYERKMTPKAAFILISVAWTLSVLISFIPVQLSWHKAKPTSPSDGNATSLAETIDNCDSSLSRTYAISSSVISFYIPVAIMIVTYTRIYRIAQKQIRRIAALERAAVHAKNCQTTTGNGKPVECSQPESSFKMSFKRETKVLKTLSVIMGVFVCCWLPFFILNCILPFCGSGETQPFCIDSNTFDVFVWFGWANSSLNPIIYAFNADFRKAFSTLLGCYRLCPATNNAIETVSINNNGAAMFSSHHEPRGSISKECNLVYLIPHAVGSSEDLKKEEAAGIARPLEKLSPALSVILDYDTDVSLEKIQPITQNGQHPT
D1 agonist: agonists of human D1 dopamine receptor. activation, % at 2 µM. HEK293 T-REx D1 cells, calcium flux, agonist mode. 360,000 tested, 1% active. P21728; further: 0% is about no effect
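Tetracycline-induced HEK293 TREx D1 cells, force-coupled to calcium signalling, were dye-loaded with a no-wash calcium kit. Compound was pin-added after a 10 s baseline. Fluorescence was read kinetically at 1 cycle/s for 180 s, with calcium rises flagged as agonism.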
D1 antagonist: human D1 dopamine receptor antagonism | HEK293 TREx D1 cells, calcium flux, dopamine EC80; hits give low values | activity change, negative = inhibition, % at 10 µM | P21728 | 360,000 tested, 3.2% active; in the data active means activity change below about -30%; further: on the % scale 0 is the no-effect control and ±100 the full control effect
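Allosteric or orthosteric antagonism assessed as attenuation of the calcium response to EC80 dopamine, added 180 s after compound, in induced HEK293 Trex D1 cells loaded with no-wash calcium dye.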
* marks the source's active call; other numbers are inactive results; x = no result shown. Unless noted, no stated cut-off is given here; in the data, active means activation above about 30%; inactive means the rest.

SMILES	TRHR agonist	TRHR enhancer	D1 PAM	D1 agonist	D1 antagonist
O=C(NNC(=S)NC(=O)c1sc2ccccc2c1Cl)c1ccc(Cl)cc1	1	-3	-5	141*	-38*
CCC(C)S(=O)(=O)c1oc(-c2cccs2)nc1S(=O)(=O)c1ccccc1 (stereo not given)	2	4	2	9	11
CCN(CC)c1ccc(/C=C(\C#N)C(N)=O)cc1	5	3	-2	14	8
CC(C)CCn1nnc2sc(-c3ccccc3)cc2c1=O	1	-4	0	1	-4
O=C(c1cccs1)N1CCN(c2nc3ccccc3s2)CC1	1	-4	-3	6	-37*
O=C(Oc1ccc(Cl)cc1)c1cc(-c2ccc3c(c2)OCCO3)on1	0	6	-2	17	-3
COc1cc(CN2CCN(S(=O)(=O)c3ccccc3)CC2)cc(OC)c1O	2	8	-6	1	-61*
O=C(COc1ccc2c(c1)OCO2)Nc1cccc(F)c1	0	-4	x	3	-44*
O=S(=O)(Nc1cccc2cccnc12)c1cccs1	0	-4	-7	-1	6
COc1cccc(CNC(=O)C2CCN(Cc3cc4ccccc4n3Cc3ccc(C)cc3)CC2)c1	0	-6	2	4	20
NNC(=O)C(C(=O)OCc1ccccc1)c1ccccc1 (stereo not given)	2	2	-1	2	0
CCOC(=O)C1=NN(C(=O)c2ccc(OC)cc2)C(O)(c2ccc(Cl)cc2)C1 (stereo not given)	14	-2	-4	128*	-27
CCCNC(=S)N1CCN(C(c2ccccc2)c2ccccc2)CC1	0	-7	-7	1	-33*
CNC(=O)C(=O)NCC1OCCCN1S(=O)(=O)c1ccc(F)cc1C (stereo not given)	0	10	-11	1	-54*
COc1cc(Cl)c(C)cc1NC(=O)c1nn(C)c2c1CSc1ccccc1-2	0	9	-2	1	11
C=CCc1cc(OC)ccc1OCCOCCN1CCc2ccccc2C1	0	0	-11	11	-43*
Cc1ccccc1CNC(=O)c1oc2c(c1C)-c1nn(Cc3ccc(Cl)cc3)cc1CC2	0	-4	1	1	7
CC(=O)Nc1ccc(NC(=O)CSc2nnc(NC(=O)C3CC3)s2)cc1	1	1	-10	1	-23
CCSc1oc(-c2ccccc2)nc1S(=O)(=O)c1ccccc1	-1	8	10	2	11
CCn1ncc(C2=NOC(C(=O)NCC(C)C)C2)c1C (stereo not given)	2	-2	-4	1	12
Cc1cccc(NC(=O)Nc2ccc3c(c2)CCC3)c1	1	1	-5	12	-30*
Cc1cc2c(s1)c1cnn(Cc3cc(F)ccc3C)c(=O)c1n2C	0	-4	6	2	23
CCc1cc(=O)oc2c(C)c(O[C@@H]3O[C@H](CO)[C@@H](O)[C@H](O)[C@H]3O)ccc12	0	0	1	3	3
CCN(CC)c1nc2c(S(=O)(=O)c3cccc(Cl)c3)nnn2c2ccsc12	1	-20	-6	4	-40*
c1ccc(-c2ccc(OCCCNC3CCCC3)cc2)cc1	2	-3	-1	41*	-37*
SMILES	TRHR agonist	TRHR enhancer	D1 PAM	D1 agonist	D1 antagonist
O=C(CCNC(=O)Cn1ccc2ccccc2c1=O)NCCCN1CCN(c2ccccc2F)CC1	-1	-3	-16	2	-68*
COc1cc(/C=C2\SC(=S)N(CCC(=O)Nc3ccccc3)C2=O)cc(OC)c1OC	14	2	0	46*	6
O=C(C1CCC(Cn2c(=O)c3sccc3n(Cc3ccccc3)c2=O)CC1)N1CCCCC1 (stereo not given)	-1	-1	-4	3	4
Cc1ccc(-n2cnc3cc(C(=O)NCc4ccc(F)cc4)ccc32)c(C)c1	0	-3	-1	0	-23
CCN(CC(=O)Nc1sc2c(c1C#N)CCCC2)Cc1nc2ccccc2c(=O)[nH]1	0	-6	-2	-5	-12
CCOC(=O)c1cc(C(=O)OCC)c2ccccn2c1=O	0	-8	-3	1	-33*
COC(=O)c1ccccc1NC(=O)CSc1nc2ccccc2nc1Cc1ccc(F)cc1	0	-13	-2	0	-12
CCC(C)(C)NC(=O)C1CCC(CNS(=O)(=O)c2cccc3nsnc23)CC1 (stereo not given)	0	-4	0	6	-40*
COc1cccc(/C=C/C(=O)OCC(=O)Nc2cccc(S(=O)(=O)N3CCCCC3)c2)c1OC	0	34*	6	4	-24
Cc1ccc(NC(=O)Nc2nnc(N(C)Cc3ccccc3)s2)c(C)c1	0	-3	0	4	-41*
COC(=O)[C@@]1(Cc2ccc(OC)cc2)[C@@H]2C(=CC(=O)[C@H]2CC(=O)C(=O)N(C)C)CN1C(=O)c1ccccc1	-1	-3	-4	4	-10
O=C(Nc1ccncc1)C1CCN(S(=O)(=O)c2cccs2)CC1	0	1	-5	5	3
CC1CCCCN1S(=O)(=O)Cc1ccccc1Cl (stereo not given)	0	-4	-12	0	-87*
O=c1cc(-c2ccccc2)n2c(SCc3ccc(Br)cc3)nnc2[nH]1	-1	3	5	-4	x
Cc1c(-c2nnc(SCC(=O)Nc3ccccc3F)o2)nnn1-c1ccc(F)cc1	3	2	1	11	-7
Cc1cc(C)c(Cn2c(=O)n(CCCCCC(=O)NCc3ccc4c(c3)OCO4)c(=O)c3sccc32)c(C)c1	-1	6	2	-2	-2
CC1CCCN(C(=O)Cn2c(=O)oc3cc(S(=O)(=O)N4CCCCC4)ccc32)C1 (stereo not given)	0	-3	4	1	27
COc1cccc(NC(=O)c2oc3ccccc3c2NC(=O)c2ccc3c(c2)OCO3)c1	2	3	-4	6	0
Oc1cncc(-c2cccnc2)c1	1	31*	4	-3	x
COc1cccc(-n2c(=O)c3sc4ccccc4c3n(CC(=O)Nc3ccccc3OC)c2=O)c1	0	-6	-3	8	-6
CC(=O)Nc1ccc(NC(=O)C2Cc3ccccc3N2C(=O)c2ccccc2)cc1 (stereo not given)	1	-3	0	0	3
Cc1ccc(Cn2ccn(Cc3ccc(C)cc3)c(=O)c2=O)cc1	0	1	1	2	-1
CCC(C)NC(=O)c1ccc2c(c1)N(Cc1cccc(Cl)c1)C(=O)c1ccccc1S2=O (stereo not given)	1	-11	1	4	-6
COc1ccccc1OCC(=O)/C=C1/N(C)c2ccccc2C1(C)C	0	1	-8	32*	-49*
